Most compounds without a hit are left out; they make up all but 3.5% or so of the library.
MITF inh: human MITF inhibition, primary screen; AID 1259374; inhibition, % at 2.6 µM; actives 0.91% (n = 650,000); O75030; AlphaScreen MITF homodimerization, bead proximity signal; in the data active = inhibition above about 50%;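 also: 0% = vehicle wells with protein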
FBW7 activator: human FBW7 E3 ligase activation, primary screen; normalized activity (activation), % at 26.1 µM; actives 0.13% (n = 650,000); AID 1259310; AlphaScreen FBW7–phospho-cyclin E peptide binding, activator screen; Q969H0; in the data active = normalized activity above about 1.9%;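 also: purified mutant Fbw7 with reduced substrate affinity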
GPR151 activ: activators of human GPR151; actives 1% (n = 650,000); PathHunter beta-arrestin GPR151 cells, luminescence; Q8TDV0; activation, % at 11.2 µM; in the data active = activation above about 4.9%;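 also: 0% = median of compound wells and 100% = cells with positive control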
Target sequence (Q8TDV0 whole entry, looked up): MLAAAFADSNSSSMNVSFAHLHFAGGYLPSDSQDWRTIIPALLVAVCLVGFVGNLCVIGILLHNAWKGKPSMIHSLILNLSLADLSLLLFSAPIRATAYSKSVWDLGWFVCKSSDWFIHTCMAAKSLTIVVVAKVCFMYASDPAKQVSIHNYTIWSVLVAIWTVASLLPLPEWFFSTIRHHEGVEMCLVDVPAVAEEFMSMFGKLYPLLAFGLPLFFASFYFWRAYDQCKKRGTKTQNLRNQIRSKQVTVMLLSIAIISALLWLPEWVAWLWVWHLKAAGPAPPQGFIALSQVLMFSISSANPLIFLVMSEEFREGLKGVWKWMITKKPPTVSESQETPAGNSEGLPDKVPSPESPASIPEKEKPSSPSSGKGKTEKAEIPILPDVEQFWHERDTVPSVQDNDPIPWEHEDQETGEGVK
TEAD-YAP block: TEAD-YAP interaction inhibition | AID 1259422 | HEK-TIYL cells, TEAD-Gal4/YAP UAS-luciferase luminescence | actives 1.4% (n = 640,000) | inhibition, % at 9.12 µM; in the data active = inhibition above about 32%;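 also: 0% = median of test compound wells and 100% = reference inhibitor wells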
Active calls of the source: *.

SMILES	MITF inh	FBW7 activator	GPR151 activ	TEAD-YAP block
Oc1ccc(CCNc2nc(Nc3ccccc3)nc3nc[nH]c23)cc1	6.8	-0.1	-0.3	51.8*
CCC(=O)N1c2ccc(S(=O)(=O)N3CCN(c4ccccc4)CC3)cc2CC1C (stereo not given)	15.5	0.2	-0.4	1.0
CC(C)(C)c1ccc(-c2nc3ccccc3c(=O)n2NC(=O)c2cccnc2)cc1	9.9	-0.1	1.0	83.5*
O=C(NCCCN1CCOCC1)c1ccc([N+](=O)[O-])o1	14.3	0.1	-1.1	9.6
CC(=O)c1cccc(-c2cccc(C(N)=O)c2)c1	-0.1	0.1	4.8	-5.6
Cc1ccc(N(Cc2ccc(C(=O)Nc3c(C)cccc3C)cc2)S(C)(=O)=O)cc1C	-10.9	-0.2	1.2	6.3
COc1ccc(NC(=O)C(c2ccc(C)cc2)N(Cc2ccco2)C(=O)Cc2c[nH]c3ccccc23)cc1 (stereo not given)	2.5	0.0	0.3	-1.3
COc1ccc(N(CC(=O)NCCC(C)C)C(=O)c2snc(C(N)=O)c2N)c(OC)c1	-2.0	1.0	-0.2	-8.8
c1ccc(-c2nc3cnccn3c2NCc2ccc3c(c2)OCO3)cc1	-1.9	0.0	1.4	-2.0
C(=C\c1ccc2c(c1)OCCO2)/c1ccc2c(c1)OCCO2	19.5	1.3	-10.0	97.1*
COC(=O)C(CCSC)NC(=O)c1cc2c(n(-c3ccc(Cl)cc3)c1=O)CC(C)(C)CC2=O (stereo not given)	7.9	-0.1	1.0	-3.0
O=C1C2C3CCC(O3)C2C(=O)N1c1ccc2nc3ccccc3cc2c1 (stereo not given)	-1.5	0.0	-4.5	80.4*
CC(C(=O)Nc1ccc([N+](=O)[O-])cc1Cl)N(C)C1CCCCC1 (stereo not given)	8.2	0.5	-2.1	5.5
CCC1=NN2C(=N)/C(=C/c3cc(Cl)ccc3OCCOc3ccc(C)c(C)c3)C(=O)N=C2S1	2.4	0.0	-0.8	-5.2
COC(=O)c1ccccc1C(=O)N1CCN(c2nc3ccc(SC)cc3s2)CC1	5.0	-0.1	-1.0	46.9*
O=C(CSc1nnc2n(Cc3ccccc3)c3ccccc3n12)Nc1nccs1	8.5	0.3	1.1	4.1
C=CCc1cccc2cc(C(=O)Nc3cccc(O)c3)c(=O)oc12	18.9	0.3	-0.7	57.9*
Cc1nc(C)n(-c2ccc(Nc3cc(-c4nn(-c5ccccc5C#N)cc4-c4ccccc4)ccn3)cc2)n1	19.3	0.0	-2.4	32.9*
COc1cc(/C=C2/SC(=S)N(CCC(=O)O)C2=O)ccc1O	23.3	-0.2	-6.5	32.5*
CC(=O)Nc1ccc(Nc2nc(-c3ccc(C(N)=O)cc3)nc3c2ncn3-c2ccsc2)cc1	-6.0	0.1	-1.9	39.1*
O=S1(=O)C=CC(Nc2cccc3ccccc23)C1 (stereo not given)	-8.3	-0.1	-1.3	32.7*
O=C(Nc1ccc(Cc2ccncc2)cc1)c1ccc(Cl)cc1Cl	5.3	0.1	-1.4	38.3*
CCOC(=O)C1=C(c2ccccc2)NC(=O)NC1c1ccc(O)c(OC)c1 (stereo not given)	4.1	-0.1	0.9	-2.0
Cc1cc(O)cc(O)c1/C=N/NC(=O)c1ccc2c(c1)OCCO2	8.7	0.1	-1.5	55.8*
Cc1ccc(CNCc2ccc(N3CCOCC3)cc2)cc1	54.7*	-0.1	3.9	6.3
SMILES	MITF inh	FBW7 activator	GPR151 activ	TEAD-YAP block
Cc1ccc(N2C(=O)c3cc(N4CCCCCC4)c([N+](=O)[O-])cc3C2=O)cc1	14.5	0.2	0.8	3.0
C=CCOc1ccc(/C(O)=C2/C(=O)C(=O)N(CCCN(C)C)C2c2ccc(C)cc2)c(C)c1 (stereo not given)	-4.3	-0.5	-0.8	7.0
COc1ccc(C(=O)Nc2cnc(NC(=O)c3cccs3)cc2C)cc1	-7.5	-0.1	-1.6	36.7*
N#Cc1ccccc1OCC(=O)NC(=O)NC1CCCC1	-1.8	-0.1	-6.4	62.4*
O=C(Nc1ccc(-n2cccn2)cc1)C1CCN(Cc2nc3c(s2)CCCC3)CC1	-5.4	-0.2	-0.4	37.7*
Cc1ccc(NC(=O)/C(=C\c2ccc([N+](=O)[O-])o2)NC(=O)c2ccc(Cl)cc2)cc1	14.8	-0.4	0.3	0.4
Cc1cc2cc3c(N)c(C(=O)Nc4nc(C)c(C)s4)sc3nc2cc1C	-2.8	46.2*	1.5	-16.5
Cc1ccc(-n2cc(-c3ccccc3)c3c(NC(C)C)ncnc32)cc1	-1.0	-0.1	-0.8	-6.9
CC(C)n1cnc2c(NC3CCN(Cc4ccccc4)CC3)nc(Nc3ccncn3)nc21	14.7	0.3	-2.6	71.4*
CCN(CC)CCCNC(=O)c1cc([N+](=O)[O-])ccc1Cl	13.8	0.0	1.3	-2.3
COc1ccc(C(=O)NCc2nnc(SCC(=O)N3CCc4ccccc43)n2-c2cc(C)ccc2C)cc1OC	-6.5	0.5	-0.3	-7.0
O=Cc1ccc(Oc2ccccc2C(=O)N2CCCC2)c([N+](=O)[O-])c1	14.6	-0.1	0.7	-0.5
CC(C)n1cnc2c(NC3CCN(Cc4ccccc4)CC3)nc(-c3cccc(N)c3)nc21	10.5	-0.2	1.6	90.0*
Cc1cc(S(=O)(=O)N(C)C2CCCCC2)ccc1-n1cnnn1	4.0	0.0	-0.8	51.8*
Oc1c(C(Nc2ccccn2)c2ccc(F)cc2)ccc2cccnc12 (stereo not given)	8.9	-1.9	0.3	69.9*
CCNc1cc(N2CCC3(CC2)OCCO3)c2noc3c2c1C(=O)c1ccccc1-3	20.9	-0.8	0.8	38.8*
Cc1ccccc1CSCC(=O)Nc1cccc(F)c1	-0.5	-0.3	-1.2	-28.8
O=C(CSc1ccc(-c2cccnc2)nn1)NCc1ccccc1Cl	-9.8	-0.1	-0.6	-2.5
O=C(O)CN1C(=O)/C(=C\c2cc(Cl)ccc2O)SC1=S	11.0	0.2	-0.1	12.4
O=S(=O)(c1ccc(-c2csc(=Nc3ccc(F)cc3)n2CCO)cc1)N1CCCC1	44.3	-0.1	1.3	47.5*
Brc1ccccc1Cn1cnc2ccccc21	-4.7	-0.1	0.7	10.7
c1cncc(CCNc2ccc3ncc(-c4ccc5ccccc5c4)n3n2)c1	10.5	-0.3	0.7	2.6
CC12C=CC(CO)(O1)C1C(=O)N(c3ccc([N+](=O)[O-])cc3)C(=O)C12 (stereo not given)	-2.7	0.1	0.4	-10.6
Cn1c(=O)c2c(ncn2CCCNC2=CC(=O)CC(C)(C)C2)n(C)c1=O	-3.2	-0.2	-1.0	6.9
COc1ccc(-c2nnc(SCC(=O)c3ccc[nH]3)o2)cc1	-5.3	-0.1	-3.7	38.6*
SMILES	MITF inh	FBW7 activator	GPR151 activ	TEAD-YAP block
COc1ccc(C(=O)Nc2nc3c(s2)CCC3C(=O)N2CCc3ccccc32)cc1 (stereo not given)	1.7	0.1	-0.7	3.8
CC(NC(=O)c1ccccc1)C(c1cccs1)N1CCN(Cc2ccccc2)CC1 (stereo not given)	1.0	-0.4	0.1	-2.1
Cc1ccc(S(=O)(=O)Nc2nc3ccccc3nc2Nc2cccc(N(C)C)c2)cc1	12.1	-0.1	-0.1	35.3*
C/C(=N\NC(=O)c1cc(-c2ccc(CC(C)C)cc2)n[nH]1)c1ccncc1	0.4	0.0	-0.8	67.2*
CCOc1cccc2c1OC(c1ccccc1Cl)N1N=C(c3cccs3)CC21 (stereo not given)	12.5	0.4	0.2	-67.0
COc1ccc(NS(=O)(=O)c2ccc3c(c2)OC(C)CN3C(C)=O)cc1OC (stereo not given)	5.5	-0.1	-2.4	39.6*
CCC1CCCCN1CCN1C(=O)C2C(C(=O)Nc3cc(C)cc(C)c3)C3C=CC2(O3)C1C(=O)NC1CCCC(C)C1C (stereo not given)	15.0	0.6	-0.3	7.5
Cc1nc2cc(C(F)(F)F)ccc2n1C1CCN(CC(=O)NCc2ccco2)CC1	6.5	0.0	0.5	-2.6
CN1CCN(C(=O)c2cccc3c2SCCC3=O)CC1	4.3	0.0	0.5	5.3
CC1=NC(C)(C)C(C)c2c1ccc1ccccc21 (stereo not given)	5.1	0.0	-0.2	4.3

Source: PubChem BioAssay (The Scripps Research Institute Molecular Screening Center)
